Results on 17 compounds are retold here after PubChem BioAssay AID651744 (Broad Institute, 2012).

About 3,100 (55%) of roughly 5,600 compounds were called active. About 3% were inconclusive and are not listed.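 How the source made its calls: active means mean loss of cell viability signal at or above a set limit, and enough replicates individually reaching it; inconclusive means meets only the mean limit or only the replicate share; inactive means meets neither condition.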 The set was probably picked from earlier hits. Only a sample is shown.

The nature of this assay: NIH/3T3 fibroblast cytotoxicity, confirmation, cytotoxicity control, cell-based, cherry-pick, single point, set 2 (AID 651744).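 Further: 0% = median of neutral control wells and 100% = median of positive control wells.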 The conditions noted are these: NIH/3T3 viability, CellTiter-Glo ATP luminescence, 90 h; at 24.9 µM; active compounds read high.
As usually defined, the inhibition is the drop in the measured response relative to a control, in per cent. On to `CC(C)C#Cc1ccc([C@H]2[C@H](CO)N3CCCCN(C(=O)NC(C)C)C[C@@H]23)cc1`, for which the inhibition is 50% (active). For `Cc1ccc(S(=O)(=O)N(C)C[C@@H]2Oc3c(NC(=O)c4nc5ccccc5s4)cccc3C(=O)N([C@H](C)CO)C[C@@H]2C)cc1` the value was 49% (active); for `Cc1ccc(S(=O)(=O)N2C[C@@H](O)COC[C@@H]3O[C@H](CC(=O)NCc4ccc(Cl)c(Cl)c4)CC[C@H]32)cc1`, 8.83% (inactive).

Regarding `C[C@@H]1CN([C@H](C)CO)S(=O)(=O)c2ccc(C3=CCCC3)cc2O[C@H]1CN(C)Cc1ccccc1F`, the inhibition was 106% (active).

With `O=C(C[C@H]1CC[C@@H]2[C@H](COC[C@H](O)CN2Cc2ccc(Oc3ccccc3)cc2)O1)N1CCN(c2ccccc2)CC1`, the inhibition is 104% (active). For `COc1ccc(-c2ccc([C@H]3[C@H]4CN(C(=O)c5ccc6c(c5)OCO6)CCCCN4[C@H]3CO)cc2)cc1` the value was 67.5% (active); for `O=C(Nc1ccc2c(c1)[C@@H]1C[C@H](CC(=O)N3CCOCC3)O[C@@H](CO)[C@@H]1O2)c1ccc2c(c1)OCO2`, 4.7% (inactive). Turning to `C[C@@H]1CN([C@@H](C)CO)C(=O)c2cc(C#CC3CCCCC3)cnc2O[C@H]1CN(C)S(=O)(=O)c1ccccc1`, the inhibition was 106% (active). The same measure for `CCCN(C)C[C@H]1Oc2cc(C#CC3CCCC3)ccc2S(=O)(=O)N([C@H](C)CO)C[C@@H]1C`: 105% (active); for `COc1ccc(NC(=O)N(C)C[C@H]2OCCCC[C@H](C)Oc3ccc(NC(=O)Nc4ccc(C(F)(F)F)cc4)cc3C(=O)N([C@@H](C)CO)C[C@@H]2C)cc1`: 20.7% (inactive). The same measure for `COCC(=O)N1[C@H](CO)[C@@H](c2ccc(C#Cc3ccccc3F)cc2)[C@@H]1C#N`: 19.1% (inactive). Consider `C[C@H](CO)N1C[C@H](C)[C@@H](CN(C)C(=O)Nc2ccnc(N3CCOCC3)c2)OCc2ccccc2-c2ccccc2C1=O`, for which the inhibition is 17.3% (inactive).

Regarding `CC(=O)N1CC[C@@H]2[C@H](CO)Nc3ccc(C#Cc4ccccc4F)cc3[C@@H]21`, the inhibition was 33.2% (active).

For the compound `C[C@@H]1CCCCO[C@H](CN(C)Cc2ccccc2)[C@H](C)CN([C@H](C)CO)C(=O)c2cc(NS(=O)(=O)c3ccc(Cl)cc3)ccc2O1`, the inhibition is 104% (active). Turning to `C[C@H]1CCCCO[C@H](CN(C)Cc2ccccc2)[C@@H](C)CN([C@@H](C)CO)C(=O)c2cc(NC(=O)c3ccccc3)ccc2O1`, the inhibition is 40.7% (active). For `Cc1ccc(-c2ccc([C@H]3[C@H](CO)N4CCCCN(Cc5cncnc5)C[C@@H]34)cc2)cc1` the value was 64.8% (active); for `C[C@@H]1CN([C@H](C)CO)C(=O)c2cc(NS(=O)(=O)c3cccs3)ccc2O[C@@H](C)CCCCO[C@H]1CN(C)Cc1ccc(C(F)(F)F)cc1`, 103% (active).
